# Laboratory results published in PubChem BioAssay (EPA / NIEHS).
# Values joined by “and” are separate entries in the source; they are usually repeats but may differ in a detail not shown here. Equal values may be shown once. Some compounds were tested as several samples or in several runs, with calls that do not always agree. Active and inactive are the calls of the source. Rule for the calls: active = hit-call score of the fitted dose curve at least 0.9, where 1 is the maximum; inactive = score below 0.9.
# Read-out: Tissue plasminogen activator (tPA), PLAT (gene 5327)
# Assay: BSK_BE3C_tPA: BioMAP Diversity Plus: BE3C Assay for Tissue plasminogen activator (tPA) Biomarker Activity (AID 2283041)
# Conditions: primary human bronchial epithelial cells; actives raise or lower the signal
# Method: BSK_BE3C is a cell-based, multiplexed-readout assay that uses bronchial epithelial cell, a human lung primary cell, with measurements taken at 24 hours after chemical dosing in a 96-well plate.BSK_BE3C_tPA is an assay component measured in the BSK_BE3C assay. It measures tPA antibody related to regulation of gene expression using ELISA technology.Data from the assay component BSK_BE3C_tPA was analyzed into 1 assay endpoint. This assay endpoint, BSK_BE3C_tPA, was analyzed with bidirectional fitting relative to DMSO as the negative control and baseline of activity. Using a type of binding reporter, gain or loss-of-signal activity can be used to understand changes in the signaling as they relate to the gene PLAT. Furthermore, this assay endpoint can be referred to as a primary readout, because this assay has produced multiple assay endpoints where this one serves a signaling function. To generalize the intended target to other relatable targets, this assay endpoint is annotated to the protease intended target family, where the subfamily is serine protease.
# The levels of cell surface (or secreted, indicated by the prefix "s") biomarker endpoints were measured by ELISA. Overt cytotoxicity to cells in confluent adherent cultures (all systems other than the BT system) was assessed by measuring total protein levels using sulforhodamine B (SRB) staining in parallel cultures at the time of biomarker measurements, indicated as SRB endpoints. For proliferation assays for adherent cell types, individual cell types are cultured at sub-confluence and relative cell numbers quantified by SRB staining at time points optimized for each system (48 h: 3C and CASM3C systems; 72 h: BT and HDF3CGF systems; 96 h: SAg system). SRB was performed by staining cells with 0.1% SRB after fixation with 10% TCA and reading wells at 560 nm.Viability and proliferation of PBMC (T cells) was quantified by Alamar Blue reduction for the SAg and BT systems. For PBMC viability (referred to as PBMC Cytotoxicity within the assay endpoint names), cells were plated (75,000/well in a 96-well plate) and then chemical samples added for 1 h before addition of activators, SEB and TSST-1 (20 ng/mL final concentration each). Cells were incubated for 90 h. Then, Alamar Blue (20 uL/well) (Invitrogen, Cat DAL1100) was added for 6 h, and the plates were read with a fluorescence microplate reader at 546/580 nm (excitation/emission). For PBMC proliferation, cells were plated and activated as above but incubated for only 16 h prior to addition of Alamar Blue. Plates were read after 6 h.
Compound,outcome,AC50
C#C[C@]1(O)CC[C@H]2[C@@H]3CCc4cc(O)ccc4[C@H]3CC[C@@]21C,inactive,
O=S1(=O)CC(Cl)(Cl)C(Cl)(Cl)C1,,0.964 µM (active)
C=C(C)C(N)=O,inactive,
c1ccc2c(c1)-c1ccc3ccc4cccc5cc-2c1c3c45,inactive,
OCCN1CCOCC1,inactive,
O=C(O)C(F)(F)OC(F)(F)C(F)(F)OC(F)(F)C(F)(F)C(F)(F)C(F)(F)F,inactive,12.4 µM (active)
C=C(F)C(=O)OC(C(F)(F)F)C(F)(F)F,inactive,
COc1ccccc1NC(=O)CC(C)=O,inactive,
O=C(O)C(F)(F)C(F)(F)C(F)(F)C(F)(F)C(F)(F)C(F)(F)C(F)(F)C(F)F,inactive,
c1ccc(Sc2ccccc2)cc1,,20 µM (active)
CC(C)Cc1ccc(C(C)C(=O)O)cc1 (stereo not given),inactive,
C=C1CC/C=C(\C)CC[C@@H]2[C@@H]1CC2(C)C,inactive,
CCOC(=O)CCCCCCCCC(=O)OCC,inactive,
CC1=CC(C)C(C=O)C(C)C1 (stereo not given) (tested in a mixture with another compound),inactive,
O=C(c1ccc(OCCN2CCCCC2)cc1)c1c(-c2ccc(O)cc2)sc2cc(O)ccc12,,20 µM (active)
CC(=O)OCC=C(C)CCC=C(C)CCC=C(C)C,,3.97 µM (active)
CC(=O)OC(C)(C)C1CC=C(C)CC1 (stereo not given),,27.7 µM (active)
Nc1ccc(N)c([N+](=O)[O-])c1,inactive,
C[C@]12CC[C@@H]3c4ccc(O)cc4CC[C@H]3[C@@H]1CC[C@@H]2O,inactive,
CCC(=O)OCC=Cc1ccccc1,inactive,

Compound,outcome,AC50
C=C(C)C(=O)OCCC(F)(F)C(F)(F)C(F)(F)C(F)(F)C(F)(F)C(F)(F)C(F)(F)C(F)(F)F,inactive,
CC(C)(C)c1cccc(O)c1,inactive,
CC=CC(=O)C1=C(C)C=CCC1(C)C,inactive,
CC(=O)c1ccc(C)cc1,inactive,
CC/C(=C(\c1ccccc1)c1ccc(OCCN(C)C)cc1)c1ccccc1,,7.72 µM (active) and 14 µM (active)
NC(=O)c1c(Cl)cccc1Cl,inactive,
CCCO[Si](OCCC)(OCCC)OCCC,inactive,
CC(C)CCCC(C)(C)O,inactive,
OCC(F)(OC(F)(F)C(F)(OC(F)(F)C(F)(F)C(F)(F)F)C(F)(F)F)C(F)(F)F (stereo not given),inactive,
c1ccc(OCCOc2ccccc2)cc1,inactive,
C=CC(=O)OCC(CO)(COC(=O)C=C)COC(=O)C=C,inactive,
CCCCCCCCCC(=O)OCC,,20 µM (active)
CCn1cc(C(=O)O)c(=O)c2ccc(C)nc21,inactive,
CCOC(=O)C=Cc1ccccc1,inactive,
COC(=O)c1ccc(C(=O)OC)cc1,inactive,
CC(C)(CO)CO,inactive,
CCCCCCCCCCCCS,inactive,
CC1(C)[C@H](C=C(Cl)Cl)[C@H]1C(=O)OCc1cccc(Oc2ccccc2)c1,inactive,
CCCCN(CCO)CCO,inactive,
